According to PubChem BioAssay (EPA / NIEHS):
Results filed as inconclusive are left out. The source made the active and inactive calls. Rule for the calls: active = hit-call score of the fitted dose curve at least 0.9, where 1 is the maximum; inconclusive = response in the unintended direction; inactive = score below 0.9.

Target: Cytochrome P450 3A4 (Homo sapiens) (UniProt P08684)
Assay: NVS_ADME_hCYP3A4: NovaScreen (NVS) CYP450-related Enzyme Activity (ADME) Assay for human CYP3A4 (AID 2283110)
Protocol: NVS_ADME_hCYP3A4 is a biochemical, single-readout assay that uses extracted gene-proteins from insect cells in a cell-free assay. Measurements were taken 0.33 hour after chemical dosing in a 96-well plate.NVS_ADME_hCYP3A4 is one of one assay component(s) measured or calculated from the NVS_ADME_hCYP3A4 assay. It is designed to make measurements of enzyme activity, a form of enzyme reporter, as detected with fluorescence intensity signals by Fluorescence technology.Data from the assay component NVS_ADME_hCYP3A4 was analyzed into 1 assay endpoint. This assay endpoint, NVS_ADME_hCYP3A4, was analyzed in the positive analysis fitting direction relative to Acetonitrile as the negative control and baseline of activity. Using a type of enzyme reporter, loss-of-signal activity can be used to understand changes in the enzymatic activity as they relate to the gene CYP3A4. Furthermore, this assay endpoint can be referred to as a primary readout, because this assay has produced multiple assay endpoints where this one serves a enzymatic activity function. To generalize the intended target to other relatable targets, this assay endpoint is annotated to the cyp intended target family, where the subfamily is xenobiotic metabolism.
Binding assays used specific radioligands (tritiated, iodinated) with non-radioactive competitive displacement ligands in agonist or antagonist protocols (as indicated) and various reference compounds and inhibitors to titrate specific binding to receptors and transporters. Most enzyme assays (CYPs, kinases, phosphatases, proteases, HDACs) used recombinant protein and specific substrates (fluorescence mostly, some colorimetric and radioactive) and inhibitors, followed by a biochemical separation of substrate and product. All assays for the biochemical HTS were initially run in duplicate at a single concentration (10 uM for CYP450 assays and 25 uM for all others). […] Each assay was run with positive and negative controls, and concurrent controls on every plate. The follow-up (secondary) screen tested active chemical-pairs in concentration series, as well as a few additional assays not tested in the primary screen, some selected negative inactives, and several cases re-run in the concentration series for confirmatory purposes.

Chain of Cytochrome P450 3A4 (Homo sapiens) (P08684 whole entry, looked up): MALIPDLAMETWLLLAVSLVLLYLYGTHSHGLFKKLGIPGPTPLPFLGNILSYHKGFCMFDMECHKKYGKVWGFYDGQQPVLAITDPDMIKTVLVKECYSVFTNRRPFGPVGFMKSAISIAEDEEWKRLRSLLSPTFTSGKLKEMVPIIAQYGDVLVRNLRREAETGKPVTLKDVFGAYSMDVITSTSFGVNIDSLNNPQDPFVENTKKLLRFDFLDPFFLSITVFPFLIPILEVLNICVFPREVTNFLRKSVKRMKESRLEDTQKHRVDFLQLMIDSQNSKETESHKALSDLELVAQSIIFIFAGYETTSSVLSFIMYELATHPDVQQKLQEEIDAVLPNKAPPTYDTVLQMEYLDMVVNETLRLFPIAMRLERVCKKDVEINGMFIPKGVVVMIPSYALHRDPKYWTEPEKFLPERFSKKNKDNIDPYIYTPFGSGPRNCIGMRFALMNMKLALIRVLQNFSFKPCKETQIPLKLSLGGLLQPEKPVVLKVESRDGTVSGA

SMILES | outcome | AC50
CN(C)C(=S)SSC(=S)N(C)C | inactive | 
CCCN(CCC)c1c([N+](=O)[O-])cc(S(N)(=O)=O)cc1[N+](=O)[O-] | inactive | 
CO/C=C(/C(=O)OC)c1ccccc1Oc1cc(Oc2ccccc2C#N)ncn1 | inactive | 
N#CC(CCc1ccc(Cl)cc1)(Cn1cncn1)c1ccccc1 (stereo not given) |  | 4.35 µM (active)
COc1ccc(C(c2ccc(OC)cc2)C(Cl)(Cl)Cl)cc1 | inactive | 
C#CCOS(=O)OC1CCCCC1Oc1ccc(C(C)(C)C)cc1 (stereo not given) | inactive | 
OC(c1ccc(Cl)cc1)(c1cncnc1)c1ccccc1Cl (stereo not given) |  | 3.87 µM (active)
C=CC1(C)OC(=O)N(c2cc(Cl)cc(Cl)c2)C1=O (stereo not given) | inactive | 
C=CCC1=C(C)C(OC(=O)C2C(C=C(C)C)C2(C)C)CC1=O (stereo not given) | inactive | 
O=C(O)c1nc(Cl)ccc1Cl | inactive | 
